Where “and” joins values, the source holds several entries; their conditions need not be identical. Identical values can stand only once. This is part of a sample that, as a whole, favours compounds with a hit. Of some 83,000 tested, about 20% had one in any assay.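 Single-concentration screen, 48 h exposure, 96-well plates. Endpoint: percent growth. Below 10 = active.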 A number with no mark means an inactive call. Calls of active or inactive are those of the source.
test system: MDA-MB-468 breast; assay: NCI-60 one-dose screen, 48 h (100 = growth as untreated, 0 = no growth, -100 = all killed); settings: 10 µM unless noted

SMILES	growth
COc1ccc2nc3cc(Cl)ccc3c(Nc3ccc(O)c(CN4CCCC4)c3)c2c1	-35.9% (active)
COc1ccc(-c2cn[nH]c2-c2ccc(OC)c(O)c2)cc1	47.1%
CSc1nc(N)c(N)c(N)n1	114%
CC1=C(C(=O)OC(C)C)C(c2ccc3c(c2)OCO3)NC(=S)N1 (stereo unspecified)	115%
Cn1cc(-c2csc(-c3cn(CCCN4CCCCC4)c4ccc(F)cc34)n2)c2cccnc21	91.7%
COc1ccc(/C=C2\CN(C(=O)C(Cl)Cl)C/C(=C\c3ccc(OC)c(OC)c3)C2=O)cc1OC	-14.2% (active)
O=C(/C=C(/C=C/c1csc2ccccc12)OB(F)F)/C=C/c1csc2ccccc12	-3.4% (active)
COc1ccc(-c2cc3c(C)nc(N)nc3n(C3CCC(OCCO)CC3)c2=O)cn1 (stereo unspecified)	-50% (active)
C/C(=C(/c1ccc(O)cc1)c1ccc(OCCN(C)C)cc1)c1ccc(Cl)cc1	22.2%
O=C1/C(=C/c2cccc(Br)c2)COc2ccc(O)c(O)c21	-47.5% (active)
O=[N+]([O-])c1ccc(/C=N\NC(=S)Nc2ccc(F)cc2)cc1	104% and 101%
CNC(=O)c1cc(Oc2ccc(NC(=O)c3[nH]c(SC)nc3-c3ccc(F)cc3)cc2)ccn1	70.9%
C#C[C@]1(O)CC[C@H]2[C@@H]3CC=C4c5sc(-c6ccc(C)cc6)nc5CC[C@]4(C)[C@H]3CC[C@@]21C	84.4%
CC/C(=C\c1ccc(OC)cc1)C(=O)c1ccc(OC)cc1	79.2%
O=C(Nc1cnn2ccc(N3CCC[C@@H]3c3cc(F)ccc3F)nc12)N1CC[C@H](O)C1	88.7%
CCN1CCN(CCCN(C[C@H]2Cc3ccccc3CN2)[C@H]2CCCc3cccnc32)CC1	87.1%
CCCCCCCCNC(C)C(O)c1ccc(SC(C)C)cc1 (stereo unspecified)	17.6%
C=C1C(=O)O[C@H]2[C@H]1CC/C(COC(=O)NCc1ccc(Cn3c(=O)sn(-c4ccc(C#N)cc4)c3=O)cc1)=C\CC[C@@]1(C)O[C@@H]21	7.72% (active)
CCC(O)C(C)(C)C (stereo unspecified)	115%
O=C1CCC(=O)N1CC1CC2CCC1C2 (stereo unspecified)	104% and 90.6%
CCCSc1nc2ccc(C)cc2cc1/C=[N+](\[O-])c1ccccc1	88.4%
CC(C)CCC[C@@H](C)[C@H]1CC[C@H]2[C@@H]3CC=C4c5sc(Nc6cc(C(F)(F)F)cc(C(F)(F)F)c6)nc5CC[C@]4(C)[C@H]3CC[C@]12C	105%
CCCCCCCCn1ccc2cc(NC(=O)CN3CCN(c4nc(C)cc(N5CCCCC5)n4)CC3)ccc21	73.2%
COc1ccc2c(c1)oc1c(C)c3c(c(C)c12)C(=O)N(Nc1ccccc1)C3=O	115%
Fc1cccc(COc2ccc(Nc3ncnc4onc(-c5ccccc5)c34)cc2)c1	9.54% (active)
COc1ccc(-c2csc(NC(=O)c3cc(OC)c(OC)c(OC)c3)n2)cc1	86.8%

Source: PubChem BioAssay (NCI)
